From PubChem
Compounds with a hit are over-represented: about 3.4% of the library has one in this group of screens.
FBW7 act = human FBW7 E3 ligase activation, primary screen; AlphaScreen FBW7–phospho-cyclin E peptide binding, activator screen; normalized activity (activation), % at 26.1 µM; Q969H0; 650,000 compounds, 0.13% hits; in the data active = normalized activity above about 1.9%;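 note: purified mutant Fbw7 with reduced substrate affinity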
MITF inh = inhibitors of human MITF | O75030 | AlphaScreen MITF homodimerization, bead proximity signal | inhibition, % at 2.6 µM | 650,000 compounds, 0.91% hits; in the data active = inhibition above about 50%;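 note: 0% = vehicle wells with protein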
Target sequence (O75030 whole entry, looked up): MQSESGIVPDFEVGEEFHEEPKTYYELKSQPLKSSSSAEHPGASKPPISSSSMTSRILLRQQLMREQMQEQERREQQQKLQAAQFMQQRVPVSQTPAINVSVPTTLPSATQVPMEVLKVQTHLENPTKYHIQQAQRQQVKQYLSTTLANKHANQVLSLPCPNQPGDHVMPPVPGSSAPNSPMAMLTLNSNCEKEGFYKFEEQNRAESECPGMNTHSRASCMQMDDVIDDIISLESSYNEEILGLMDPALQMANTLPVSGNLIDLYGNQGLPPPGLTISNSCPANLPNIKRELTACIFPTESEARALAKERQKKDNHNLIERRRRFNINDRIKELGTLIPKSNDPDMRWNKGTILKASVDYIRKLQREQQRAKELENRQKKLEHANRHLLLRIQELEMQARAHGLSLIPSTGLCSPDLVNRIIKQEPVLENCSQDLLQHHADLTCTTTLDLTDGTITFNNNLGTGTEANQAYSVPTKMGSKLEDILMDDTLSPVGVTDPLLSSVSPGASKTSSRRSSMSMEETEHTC
TEAD-YAP block = TEAD-YAP interaction inhibition; AID 1259422; HEK-TIYL cells, TEAD-Gal4/YAP UAS-luciferase luminescence; 640,000 compounds, 1.4% hits; inhibition, % at 9.12 µM; in the data active = inhibition above about 32%;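 note: 0% = median of test compound wells and 100% = reference inhibitor wells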
GPR151 activ = activates the human receptor GPR151; Q8TDV0; PathHunter beta-arrestin GPR151 cells, luminescence; activation, % at 11.2 µM; 650,000 compounds, 1% hits; AID 1508602; in the data active = activation above about 4.9%;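 note: 0% = median of compound wells and 100% = cells with positive control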
* marks the source's active call; other numbers are inactive results.

SMILES	FBW7 act	MITF inh	TEAD-YAP block	GPR151 activ
CCOC(=O)c1[nH]c(C)c(C(=O)Nc2ccccc2SC)c1C	-0.2	-3.2	51.7*	0.9
Oc1c(C(c2ccccc2)N2CCOCC2)ccc2cccnc12 (stereo not drawn)	-1.2	12.0	86.7*	0.0
CC(=O)n1cc(/C=C2\N=C(c3cc(Cl)ccc3Cl)OC2=O)c2cc(Br)ccc21	-0.1	14.2	0.8	-0.4
Cc1nn(C(=O)c2nn(C)cc2Br)c(C)c1Br	0.0	-15.8	-8.4	3.1
Cn1cnnc1SCc1ccccc1Cl	0.0	0.5	11.6	1.1
CC1CCN(Cc2ccc([N+](=O)[O-])cc2)CC1	-0.1	6.5	4.1	2.8
CCOc1ccc(NC(=O)c2ccc(N3CC4CC(C3)c3cccc(=O)n3C4)c(NC(=O)c3cc(OC)cc(OC)c3)c2)cc1 (stereo not drawn)	-0.1	12.2	-47.9	0.3
CCc1ccc(CNC(=O)CN(C)c2nnc(N3CCCC3=O)s2)cc1	-0.1	3.6	-2.0	0.2
O=C(O)COc1ccc(/C=C2\SC(=O)N(Cc3ccc(Cl)cc3)C2=O)cc1	-0.2	10.3	-7.5	2.8
CCN(C(=O)CCl)c1cccc2ccccc12	-0.3	-10.0	67.5*	2.6
CCN(CC)c1ccc(N)c(C)c1	-0.1	80.0*	11.6	-0.6
COc1cc(Nc2nccc(Nc3ccc(N4CCOCC4)cc3)n2)cc(OC)c1OC	0.2	18.0	43.7*	0.0
Cc1ccc(C(=O)OCc2ccccc2F)cc1[N+](=O)[O-]	0.1	18.8	-1.2	-1.6
CC(C)N(CCNc1nc(Nc2ccccn2)nc2c1ncn2-c1ccsc1)C(C)C	0.0	1.4	28.2	-2.2
Cc1ccc(NC(=O)c2ccc(CNc3c(N4CCC(C)CC4)c(=O)c3=O)cc2)cc1F	-0.2	-5.6	-2.3	-1.7
Cn1c(-c2ccc(Br)cc2)cnc1NCc1ccc(C#N)cc1	-0.2	33.1	-16.8	-0.4
CCCCC(=O)NC(c1ccc(Cl)cc1)c1ccc2cccnc2c1O (stereo not drawn)	-1.4	27.0	84.7*	-0.4
Cc1onc(-c2ccccc2Cl)c1C(=O)Nc1ccccc1NC(=O)c1ccc(Cl)cc1	0.1	2.1	-3.5	-0.5
CCOC(=O)Nc1c(C)cc(C)cc1[N+](=O)[O-]	0.2	8.0	50.0*	-0.1
O=[N+]([O-])c1ccc(Sc2nnc(Cc3ccccc3)o2)nc1	-0.1	-2.3	57.2*	1.3
Cc1cccc(C)c1NC(=O)C1CC(O)CN1C(=O)OCC(C)C (stereo not drawn)	1.7	18.0	-1.2	0.2
CCc1cc(-c2n[nH]c(C)c2-c2nc3ccccc3s2)c(O)cc1OC	-0.2	7.1	35.0*	-0.5
N#Cc1cc([N+](=O)[O-])ccc1NC(=O)COC(=O)/C=C/c1ccc2c(c1)OCO2	-0.2	-1.3	-7.6	0.8
c1csc(CNc2ncnc3sccc23)c1	-0.1	4.4	32.4*	1.5
Cc1noc(C)c1CCC(=O)N1CCC(C(=O)Nc2cccc(-c3ccco3)c2)CC1	0.0	-0.3	33.7*	-0.2
SMILES	FBW7 act	MITF inh	TEAD-YAP block	GPR151 activ
O=C(Nc1ccc2[nH]ncc2c1)[C@@H]1CCCN1C(=O)c1cc2cc(Br)ccc2[nH]1	-0.2	6.3	-7.8	1.3
Cc1[nH]n(-c2ccccc2)c(=O)c1/C=N/NC(=O)c1ccc(O)cc1O	0.0	58.8*	12.3	2.8
COc1cc(NC(=O)Cc2nn(C)c(=O)c3ccccc23)cc(OC)c1OC	-0.1	0.7	-2.2	-0.4
COc1ccc(/C=C/C(=O)Nc2ccc([N+](=O)[O-])cc2OC)cc1Br	-0.1	6.3	2.6	0.0
Cc1ccc(C(=O)N2CCN(c3nc(-c4ccccc4)c4cc(Br)ccc4n3)CC2)cc1	-0.1	10.2	-4.6	-1.3
O=[N+]([O-])c1ccccc1CN1CCCCCCC1	0.0	24.3	-2.3	-1.2
CC(=O)Nc1ccc(Oc2nnc(C)c3ccccc23)cc1	-0.1	-20.6	65.3*	-1.0
O=C(NCc1cc(-c2ccc3c(c2)OCO3)on1)c1ccccc1Cl	-0.1	7.9	-21.3	0.8
NC(=S)/N=C1\CCN(c2cccc(C(F)(F)F)c2)N1	-0.1	-3.8	35.4*	-0.8
Clc1ccccc1-c1nccnc1NCC1CC1	0.0	2.9	-4.3	-0.1
O=C(Nc1cccc(N=Cc2cc([N+](=O)[O-])cc([N+](=O)[O-])c2O)c1)c1ccco1	-0.1	12.9	-1.7	0.5
COc1cc(C(=O)/C=C/Nc2cccc(O)c2)cc(OC)c1OC	0.0	13.3	37.7*	0.0
C=CCNC(=S)N/N=C/c1ccc(C(F)(F)F)cc1	-0.1	-4.3	43.5*	0.9
O=C(NCCc1ccccc1)c1ccc(Cl)cc1	0.1	17.8	64.1*	-5.7
O=C(O)CCCN1C(=O)CSC1=S	-0.1	0.1	57.3*	1.8
Nc1nc(Nc2ccc(Oc3ccccc3)cc2)cc(-c2ccccc2)n1	0.0	7.9	44.2*	4.3
COCCN(C(=O)CC(C)(C)C)c1nnc(-c2ccc(OC)cc2)s1	-0.1	-6.5	-4.2	0.0
Cc1noc(C)c1-c1ccc(C(=O)NCCc2ccc(O)cc2)s1	0.1	1.5	-12.5	-0.9
Cc1cc(I)cnc1NC(=O)c1ccccc1[N+](=O)[O-]	0.0	7.4	58.4*	-0.4
Cc1cc(C)cc(NC(=O)c2cc3ccccc3o2)c1	0.0	2.0	-26.6	-0.6
COc1cc(O)cc(OC)c1OC	-0.1	-11.0	63.3*	3.1
O=C(Nc1ccc(-c2cn[nH]c2)cc1)[C@@H]1Cc2ccccc2CN1	0.2	12.9	-5.2	-0.4
CCOC(=O)c1c(NC(=O)C2C3C=CC(C3)C2C(=O)O)sc2c1CC(C)CC2 (stereo not drawn)	-0.4	-3.8	36.9*	-0.3
CC1CCCCN1C(=O)COc1ccc(S(=O)(=O)N2CCCC2)cc1[N+](=O)[O-] (stereo not drawn)	0.3	19.6	1.6	0.1
CC(C)c1ccc2oc(-c3ccc(N)cc3O)nc2c1	-0.1	-3.2	86.8*	-0.9
SMILES	FBW7 act	MITF inh	TEAD-YAP block	GPR151 activ
COc1cc(C2Nc3ccccc3NC3=C2C(=O)CC(c2ccccc2Cl)C3)ccc1O (stereo not drawn)	0.0	5.4	50.6*	-1.3
Cc1cccc(OCCOc2ccccc2/C=C2/C(=N)N3N=C(C(C)C)SC3=NC2=O)c1	-0.1	-6.2	-8.5	0.6
COc1ccc(Cc2noc(-c3ccc([N+](=O)[O-])o3)n2)cc1OC	-0.1	21.5	66.7*	0.0
c1ccc(-n2cnc3c(NC4CC4)nc(Nc4cnccn4)nc32)cc1	0.1	2.0	51.1*	1.9
COc1ccc(NC(=O)COc2ccc(Cl)cc2Br)cc1OC	-0.1	11.4	-7.5	1.3
FC(F)(F)c1ccc(Cn2cnc3c(NCc4nc5ccccc5[nH]4)nc(Nc4ccccc4)nc32)cc1	0.1	5.2	40.7*	2.9
O=C(NCCc1ccccc1)c1cc(F)c(F)cc1Cl	0.5	5.9	34.5*	-1.8
Cc1ccc(CN2CCN(C(=O)c3ccccc3)CC2)cc1	-0.1	46.9	-1.9	-0.1
C(=Nc1ccc(N2CCOCC2)cc1)c1ccccc1	-1.0	14.0	65.2*	-0.3
O=C1CCCN1Cc1cc(Cl)c2cccnc2c1O	-0.1	64.5*	8.7	0.6
